# According to PubChem BioAssay AID430 (Sanford-Burnham Center for Chemical Genomics, 2006):
# The whole screen tested about 63,000 compounds, of which about 1,100 (1.7%) were called active. Many of the other results were omitted from the sample, so actives are more common in it than they were. Measured potencies and affinities stand elsewhere. Values without a mark were called inactive. No stated cut-off is given here; in the data, active means cytotoxicity above about 50%; inactive means the rest.
# Experiment: cytotoxicity in HPDE-C7 cells, cell-based, fluorescence, HTS (AID 430);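 further: cells exposed to compound for 48 hours before viability readout; 0% = vehicle and 100% = reference cytotoxic drug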
# Conditions: HPDE-C7 pancreatic duct cells viability, at 10 µM, active compounds read high
row,SMILES,cytotoxicity
1,Cc1nnc(SCCn2c(N3CCN(C)CC3)nc3c2c(=O)n(C)c(=O)n3C)s1,-5.2%
2,CC(=O)OC[C@H]1O[C@@H](n2ccc(=O)[nH]c2=S)C(OC(C)=O)C1OC(C)=O (stereo partly drawn),-1%
3,OCCN(CC(O)Cn1ccc2ccccc21)CC(O)Cn1ccc2ccccc21 (stereo not drawn),-4.1%
4,O=c1[nH]c2cc3c(cc2cc1CN(CCCO)Cc1nnnn1Cc1ccc(F)cc1)OCO3,-1.2%
5,COCCNc1ncnc2c1cnn2-c1ccc(Cl)cc1,4.6%
6,CC1Cc2ccccc2N1C(=O)CSc1nnc(NC(=O)Cc2cccs2)s1 (stereo not drawn),-10%
7,Cc1ccc(S(=O)(=O)CCC(=O)OCC(=O)Nc2cc(C)on2)cc1,-14.2%
8,COc1cccc(-c2nnc(NC(=O)c3ccc(S(=O)(=O)N(CC(C)C)CC(C)C)cc3)o2)c1,51.2% (active)
9,CC(=O)c1cccc(NC2c3ccccc3C(=O)N2Cc2ccc3c(c2)OCO3)c1 (stereo not drawn),11.4%
10,c1coc(-c2nnc(SCc3nc4ccccc4[nH]3)o2)c1,65.9% (active)
11,O=C(CSc1ncn(-c2ccccc2)n1)Nc1nc2ccccc2s1,9.1%
12,CC1CCC(C(=O)NC(C(=O)NCCN2CCC(C)CC2)C(C)C)CC1 (stereo not drawn),-16.7%
13,COc1ccc(NS(=O)(=O)c2ccc(Oc3ncccn3)cc2)cc1,17.1%
14,Cn1nnnc1Sc1ncnc2scc(-c3ccccc3)c12,2.6%
15,Cc1ccc(C(CC(=O)c2ccco2)SCCO)cc1 (stereo not drawn),99.5% (active)
16,CCCN1CN(Cc2ccco2)c2nc3ccccc3n2C1,-15.1%
17,CCOC(=O)Cn1nc(C)c(-c2ccccc2)c1N,-9.4%
18,Cc1cccc(NC(=O)C2CCN(S(=O)(=O)c3c(C)nn(C)c3C)CC2)n1,1.6%
19,COc1ccccc1C(=O)Nc1nnc(-c2ccc(Cl)cc2)o1,-10.4%
20,CCC(C)n1cnc2c(c1=O)c1nc3ccccc3nc1n2Cc1ccc2c(c1)OCO2 (stereo not drawn),26.8%
21,CS(=O)(=O)c1ccc2nc(NC(=O)Oc3ccccc3)sc2c1,3.4%
22,COCCCN(C(=O)Nc1ccccc1)C(C)c1ccncc1 (stereo not drawn),4.9%
23,Clc1ccccc1CNc1ncnc2nc[nH]c12,3.9%
24,Cc1ccc(C(=O)N2CCN(c3cccc(Cl)c3)CC2)cc1C,36.8%
25,N#Cc1c(-c2ccccc2)nc(SCc2nc(N)nc(N3CCCCC3)n2)[nH]c1=O,9.2%

row,SMILES,cytotoxicity
1,COc1ccc(OC)c2sc(NC(=O)CCS(=O)(=O)c3ccccc3)nc12,-0.4%
2,CCOC(=O)Nc1ccc2c(c1)N(C(=O)CCN1CCOCC1)c1ccccc1S2,-7.9%
3,CC1(C)Cc2c(c(=S)nc(-c3ccccc3)n2CCN2CCOCC2)CO1,-21.2%
4,c1ccc(Nc2ccccc2Nc2ccccn2)nc1,-35.9%
5,CCC(C)(C)n1nnnc1C(c1cc2cc(OC)ccc2[nH]c1=O)N1CCc2ccccc21 (stereo not drawn),2.6%
6,COc1ccc(OC)c(C(O)c2coc3ccc(O)c(CN4CCOCC4)c23)c1 (stereo not drawn),1.7%
7,CCCC1=C(C(=O)OCC)C(c2ccccc2OC)NC(=O)N1 (stereo not drawn),-16.5%
8,O=C(Nc1ccc(N2CCN(C(=O)c3ccccc3)CC2)c(Cl)c1)c1ccco1,-7.6%
9,Cc1nc(Sc2nnnn2C)c2c3c(sc2n1)CCC3,76.2% (active)
10,c1ccc2c(c1)oc1c(NCCN3CCOCC3)ncnc12,6.2%
11,Nc1nc(NC(=O)c2cccnc2)nn1-c1ccccc1,3.1%
12,O=C(CSc1nnc(-c2ccco2)o1)NC1CC2CCC1C2 (stereo not drawn),-3.3%
13,CCN(CC)S(=O)(=O)c1ccc(F)cc1,-8.3%
14,CC(C)c1cc(C(=O)Nc2sc3c(c2C#N)CCC3)no1,17.6%
15,CCOC(=O)C1=C(c2ccccc2)NC(SCC(=O)Nc2ccc(C)cc2)=C(C#N)C1c1ccco1 (stereo not drawn),10.3%
16,CC(=O)NC(C)C(=O)OCC(=O)c1ccc(Cl)s1 (stereo not drawn),-1.2%
17,Cc1ccc2oc3c(c(=O)c2c1)C(c1ccc(F)cc1)N(CCCN1CCOCC1)C3=O (stereo not drawn),-11.5%
18,CCOC(=O)C(C)Sc1nnc(Cn2c(=O)sc3ccccc32)n1-c1ccccc1 (stereo not drawn),18.4%
19,Cc1cc(N2CCN(C(=O)c3ccco3)CC2)n2nc(C)c(-c3ccccc3)c2n1,7.9%
20,CC(C)Cc1ccc(C#N)c(SCC(N)=O)n1,-5.5%
21,COc1cccc(C2C(C#N)=C(N)OC3=C2C(=O)CCC3)c1OC(=O)c1ccco1 (stereo not drawn),-11.1%
22,COc1ccc(C(=O)N2CCN(c3cccc(Cl)c3)CC2)c(OC)c1,44.1%
23,N#C/C(C(=O)Oc1ccccc1)=C1\C=CC=CN1,1.2%
24,COc1ccc(-n2c(SCCC#N)nnc2-c2cc(Cl)ccc2OC)cc1Cl,50.2% (active)
25,Cc1cccc(Nc2nc(N)nc(CN3CCN(c4ccccc4)CC3)n2)c1,-13.2%

row,SMILES,cytotoxicity
1,Cn1c(C(=O)N2CCN(c3ccc(Cl)cc3)CC2)cc2c(=O)n(C)c3ccccc3c21,6.6%
2,COc1ccc(-c2cc3ccccc3n2CC(O)CN2CCOCC2)cc1 (stereo not drawn),-1.1%
3,Clc1ccc(-c2ccc(-c3nn4c(-c5ccco5)nnc4s3)o2)cc1,-11.9%
4,CC1CN(C2CCCCC2)c2nc3c(c(=O)[nH]c(=O)n3C)n2C1 (stereo not drawn),-2%
5,COCc1cc(=O)[nH]c(Nc2nc3ccccc3o2)n1,34.6%
6,O=C(NC1CCCCC1)N1CCCCCC1,-4%
7,COc1cccc(C2=NOC(C(=O)NCc3ccc(F)cc3)C2)c1 (stereo not drawn),60.3% (active)
8,CCOc1ccc(-c2nnc3ccc(SCC(=O)N4CCN(c5ccccc5)CC4)nn23)cc1,56.6% (active)
9,COc1ccccc1NC(=O)c1cc2n(n1)C(C(F)(F)F)CC(c1ccc3c(c1)OCO3)N2 (stereo not drawn),38.9%
10,CCOc1ccc2nc(NCCNC(=O)C3CC3)c(C)cc2c1,-13.7%
11,COc1cc(NC(=O)c2ccco2)c(OC)cc1NC(=O)c1cc(OC)c(OC)c(OC)c1,52.3% (active)
12,CCOc1cccc(C(=O)Nc2ccc(N3CCN(S(C)(=O)=O)CC3)cc2)c1,-6.2%
13,COc1ccc(C(=O)OCn2nnc3ccccc3c2=O)cc1OC,6.3%
14,CCc1[nH]nc2c1C(c1ccc(Br)s1)C(C#N)=C(N)O2 (stereo not drawn),-2.9%
15,COc1ccc(Nc2nc(N)nc(CSc3n[nH]c(-c4ccccc4)n3)n2)cc1,-20.3%
16,O=C(CCNS(=O)(=O)c1cccc2nsnc12)N1CC(=O)N(CCc2ccccc2)C(=O)C1,-14.8%
17,Cc1cc(C)nc(-n2nc(C)cc2NC(=O)CN2CCC(C)CC2)n1,0.1%
18,O=C1CC(c2ccco2)CC(O)=C1C=Nc1cc(Cl)ccc1O (stereo not drawn),55.5% (active)
19,Cc1ccc(C2CC(=O)c3cnc(N4CCN(c5ccccc5)CC4)nc3C2)cc1 (stereo not drawn),9.3%
20,CCOC(=O)C1=C(C)NC(SCc2cc(=O)[nH][nH]2)=C(C#N)C1c1cccs1 (stereo not drawn),37.1%
21,Cc1cnc(NC(=O)CCCSc2nc3ccccc3s2)s1,-1.8%
22,CCOC(=O)c1ccc(N=c2sc(C(=O)OC)cc(=O)n2CCCN2CCOCC2)cc1,-17.7%
23,COc1cccc(N2CCN(C3CC(=O)N(c4ccc(Cl)c(Cl)c4)C3=O)CC2)c1 (stereo not drawn),1.1%
24,CC(=O)C1=C(C)NC(SCC(=O)c2ccc(F)cc2)=C(C#N)C1c1ccco1 (stereo not drawn),79.8% (active)
25,CCOC(=O)Cc1csc(NC(=O)CSc2ncnc3c2cnn3-c2ccc(OC)cc2)n1,-6.9%

row,SMILES,cytotoxicity
1,OCc1cn(-c2ccccc2)nc1-c1ccc2c(c1)OCCO2,-21.5%
2,CCc1nc(N2CCN(C(=O)c3ccco3)CC2)c2oc3ccccc3c2n1,22.2%
3,COc1cc(NC(=O)Nc2cccc(Cl)c2)c(OC)cc1NC(=O)CN1CCCCC1,83.1% (active)
4,CC1Cc2ccccc2N1C(=O)c1cc2c(=O)n3ccccc3nc2n1C (stereo not drawn),13.4%
5,CCCCP(=O)(CCCC)Cc1ccccc1O,-0.6%
6,COc1cccc(-c2nnc(NC(=O)c3ccccc3Br)o2)c1,22.6%
7,COc1ccc(NC(=O)N2CCCC(c3nc(-c4ccc(C(C)C)cc4)no3)C2)cc1 (stereo not drawn),56.3% (active)
8,COC(=O)c1ccc(Oc2cc(C)nc(SC)n2)cc1,50.6% (active)
9,Cc1c(C(=O)NCCC2=CCCCC2)oc2ccc(S(=O)(=O)N3CCC4(CC3)OCCO4)cc12,35.3%
10,Cc1cccc(OCC(O)Cn2c(-n3nc(C)cc3C)nc3c2c(=O)[nH]c(=O)n3C)c1 (stereo not drawn),-2.9%
11,COc1ccc(Cc2nc(-c3ccccc3)no2)cc1,-1.1%
12,CCOc1ccc2nc(NCCO)[nH]c2c1,-2.1%
13,[O-][n+]1onc2c1CCc1nnc(-c3ccccc3)cc1-2,5.5%
14,Cc1cc(=O)[nH]c(/N=C(\N)Nc2cccc3ccccc23)n1,0.5%
15,Cc1cccc2cc(C#N)c(SCC(=O)N3CC(=O)Nc4ccccc43)nc12,53.4% (active)
16,COC(=O)COc1ccc(S(=O)(=O)NCCC2=CCCCC2)cc1,18.8%
17,Fc1ccc2[nH]c3c(N4CCN(C5CCCCC5)CC4)ncnc3c2c1,10.6%
18,COc1ccc(C(=O)O)cc1F,-2.5%
19,Clc1ccc(OCc2nc(-c3ccccn3)no2)c(Br)c1,4.3%
20,CC(=O)c1ccc(Oc2cc(C)nc(-n3nc(C)cc3C)n2)cc1,60.3% (active)
21,O=C(Cc1c(O)c2ccccc2[nH]c1=O)NCc1cccc(F)c1,2.7%
22,CC(=O)OC[C@H]1O[C@@H](n2ncc(=O)[nH]c2=O)[C@H](OC(C)=O)[C@@H]1OC(C)=O,56.2% (active)
23,Cc1ccc(NC(=O)CN2C(=O)NC(Cc3ccccc3)C2=O)cc1 (stereo not drawn),-48.1%
